A selection: hits, their analogues and other compounds. The true share with any hit is near 4.5%.
GAA850 FXN act: activators of GAA850 frataxin (FXN) promoter; HEK293 lucGAA850 FXN promoter luciferase reporter, 24 h; percent of 10 µM SAHA response; activation, % at 6 µM; 360,000 compounds, 0.56% hits; AID 540364;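 active = activation above the average of all compounds screened plus 3 SD, cutoff fixed separately per campaign, cut at about 7.5% in these data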;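 note: 0% = DMSO wells and 100% = 10 µM SAHA wells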
DAX1 inh-1: inhibitors of DAX1 repression of SF-1 activated StAR promoter | HEK293T StAR-luciferase reporter, SF-1/DAX-1 repression relief | inhibition, % at 6.8 µM | 370,000 compounds, 1.1% hits;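 active = inhibition above the mean over all tested compounds plus 3 SD, cut at about 3.6% in these data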;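 note: 0% = DAX-1 cells with DMSO and 100% = cells lacking DAX-1 with DMSO; higher inhibition means more luminescence from relief of DAX-1 repression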
DAX1 inh-2: inhibits human nuclear receptor DAX1 | HEK293 Gal4-DAX1 luciferase reporter, luminescence | inhibition, % at 6.75 µM | 340,000 compounds, 0.99% hits | AID 504766;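 active = inhibition above the mean over all tested compounds plus 3 SD, cut at about 4.2% in these data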;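 note: 0% = DAX1-transfected cells with DMSO and 100% = empty-vector control cells with DMSO; inhibition shows as a rise in luminescence from relieved DAX1 repression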
Target sequence (P51843 207-470 limits assumed): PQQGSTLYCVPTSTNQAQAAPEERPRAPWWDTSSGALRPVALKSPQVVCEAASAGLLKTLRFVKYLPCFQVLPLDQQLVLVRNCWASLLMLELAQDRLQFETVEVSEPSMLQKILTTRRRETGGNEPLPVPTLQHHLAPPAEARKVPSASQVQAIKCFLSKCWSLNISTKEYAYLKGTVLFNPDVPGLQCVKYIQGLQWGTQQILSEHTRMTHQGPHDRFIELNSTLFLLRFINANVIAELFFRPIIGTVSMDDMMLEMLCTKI
hcDAF-12 act: activators of H. contortus DAF-12 nuclear receptor; activation, % at 6.8 µM; HEK293 hcDAF-12 lit1-tk-luc reporter, luminescence; 0% DMSO, 100% Δ7-dafachronic acid; 370,000 compounds, 1.4% hits;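 active = activation above the mean of all tested compounds plus 3 SD, cut at about 5.5% in these data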;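 note: 100% = response to 3 µM Δ7-dafachronic acid high control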
ssDAF-12 act: S. stercoralis DAF-12 activation, primary screen | AID 652126 | 370,000 compounds, 1% hits | HEK293 ssDAF-12/GRIP1 lit1-tk-luc reporter, luminescence; % of 3 µM dafachronic acid response | activation, % at 6.8 µM;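 active = activation above the mean over all tested compounds plus 3 SD, cut at about 0.9% in these data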;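 note: 0% = DMSO-only wells and 100% = 3 µM delta7-dafachronic acid wells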
hgDAF12 agonist: activates the H. glycines DAF-12 receptor ligand-binding domain; 370,000 compounds, 1.8% hits; HEK293 GAL4-hgDAF12 UAS-luciferase reporter, agonist luminescence; normalized to butyrate control; activation, % at 6.8 µM;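 active = activation above a cutoff set at the mean of all screened compounds plus 3 SD, cut at about 10% in these data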;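 note: 0% = DMSO wells and 100% = sodium butyrate wells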
Numbers without * were called inactive; / = no result shown.

SMILES	GAA850 FXN act	DAX1 inh-1	DAX1 inh-2	hcDAF-12 act	ssDAF-12 act	hgDAF12 agonist
O=C1Nc2ccccc2N=C(c2ccc3c(c2)OCO3)C1N(C(=O)c1ccc2ccccc2c1)C1CC1 (stereo not drawn)	/	4	/	5.6*	0	11*
CC(C)=CC(=O)NCC1CCN(C(=O)C(=O)c2cc3ccccc3o2)CC1	/	0	/	0	0	-1
O=C(CC1OC(=O)c2ccccc21)NCC1COc2ccccc2O1 (stereo not drawn)	-2	1	-1	-1	-1	1
COc1cccc(/C(O)=C2/C(=O)C(=O)N(CCN(C)C)C2c2ccccn2)c1 (stereo not drawn)	2	0	1	0	-1	0
CCn1c(SCc2nc3ccccc3s2)nnc1-c1cccs1	4	0	1	5	0	9
CCCCN1C(=O)/C(=C2\SC(N3CCCCC3)=NC2=O)c2ccccc21	7	2	4.3*	3	-2	7
O=C(NC1CC1)C1=C[C@@H](c2c[nH]c3ccccc23)C[C@@H](OCc2ccc(CO)cc2)O1	0	0	1	2	-1	11*
CCOc1ccc(C2CC(c3cccc(OC)c3)Nc3nc(N)nn32)cc1 (stereo not drawn)	2	2	4.7*	-1	-1	0
C[C@H](O)[C@@H]1CN2CCc3c([nH]c4c(-c5ccc6c(c5)OCO6)cccc34)[C@@H]2C[C@@H]1N(C)C(=O)c1ccccc1F	/	-1	/	-2	-2	-1
CC(=O)c1ccc(N=Nc2c(C)[nH][nH]c2=O)cc1	1	0	5.5*	0	-1	0
C/C(=N\O)C(C)(C)Nc1cccc(F)c1	1	1	5.2*	0	-1	0
Nc1ccc2oc3ccccc3c2c1	3	1	1	6.1*	0	10
CC(OC(=O)c1cccnc1Cl)C(=O)Nc1ccc(S(N)(=O)=O)cc1 (stereo not drawn)	0	0	6.2*	-1	-2	1
O=C(Cc1nnc(NC(=O)Nc2ccc(F)cc2)s1)Nc1ccccc1	0	0	1	-1	1.1*	-4
CCC(CC)C(=O)Nc1cccc(C(=O)NCCc2ccccc2)c1	1	1	1	2	-1	8
CS(=O)(=O)c1ccccc1C(=O)Nc1cc2c(cc1C(=O)O)OCCCO2	-1	1	5.8*	0	-1	1
COc1ccc(C2C(C(=O)Nc3cc(Cl)ccc3F)CCC(=O)N2c2ccc(OC)cc2)cc1 (stereo not drawn)	/	-1	/	-2	-2	-3
Clc1ccccc1N1CCN(C2=Nc3ccccc3Sc3ccccc32)CC1	/	-2	/	-4	-2	-7
Oc1ccc(-c2nnc(SCC3CCCCC3)o2)cc1	6	3	1	1	0	11*
CN1CCN(C(=O)c2cc(=O)c3cc(Cl)cc(Cl)c3o2)CC1	1	0	0	1	2.0*	1
C[C@]12c3[nH]c4ccccc4c3CCN1C(=O)C(CC(=O)NCCCn1ccnc1)C[C@@H]2C(=O)N1CCOCC1 (stereo partly drawn)	2	1	0	0	-1	-1
C(/C=C/c1ccccc1)=N/N1CCN(c2ccccc2)CC1	5	0	2	-1	0	0
COc1ccccc1N1CCN(/N=C/C(Cl)=C/c2ccccc2)CC1	4	1	5.0*	2	0	8
O=C(NNC(=O)c1cc2cc(Br)ccc2oc1=O)c1ccc(O)cc1	2	0	0	1	2.5*	-2
Cc1nc2c(cc1C#N)C(=O)c1ccccc1-2	3	1	0	-1	-1	-1
SMILES	GAA850 FXN act	DAX1 inh-1	DAX1 inh-2	hcDAF-12 act	ssDAF-12 act	hgDAF12 agonist
CCOC(=O)/C(N=Nc1ccc2c(c1)OCO2)=C(\C)O	7	2	6.3*	1	-1	10
O=C(OC12CCCN(C1)/C(=C/c1cccc(Cl)c1)C2)C1CCCC1 (stereo not drawn)	/	1	/	-1	-1	2
Fc1cccc(F)c1[B-](F)(F)F	0	1	0	-1	-1	11*
COC(=O)[C@]12C[C@H](CC(=O)NCCC(C)C)C(=O)N(Cc3ccc(Cl)cc3Cl)C1=C[C@H](C1CCCC1)O[C@@H]2C	/	-1	/	-3	-1	0
COCc1nnc(NC(C)=O)s1	1	0	5.5*	2	-1	2
CN1C(=O)c2cc(NS(=O)(=O)c3ccc(F)cc3)ccc2OC[C@H]2O[C@@H](CC(=O)NCC(F)(F)F)CC[C@@H]21	/	-1	/	-1	-1	-3
COC(=O)[C@]12C[C@H](CC(=O)NCc3cccs3)C(=O)N(Cc3cccc4ccccc34)C1=C[C@H](C1CCCC1)O[C@@H]2C	/	0	/	-2	0	-1
O=S1(=O)c2ccc(N3CCC[C@H]3CO)cc2OCCCN1C1CC1	/	0	/	-2	-1	-1
CCCC(=O)Nc1nnc(SCC(=O)Nc2ccc3c(c2)OCCO3)s1	-1	0	0	-2	1.5*	-2
Cc1cc(C)nc(NC(=O)Nc2ccc3c(c2)OCO3)c1	7	1	3	4	-1	11*
CCCCN(C(=O)NC(=O)C1=C(N2CCOCC2)/C(=C/c2ccccc2)CC1)S(C)(=O)=O	2	1	0	0	-1	2
CC(C)C[C@H]1COc2cccc(F)c2S(=O)(=O)N1Cc1cn(Cc2ccc(C(F)(F)F)cc2)nn1	/	-1	/	-3	-1	2
CC(C)c1ccc(NC(=O)CCNC(=O)N2CC(=O)Nc3ccccc32)cc1	-1	3.9*	0	-1	-1	0
CCC(=NCCc1ccc(OC)c(OC)c1)c1ccccc1O	2	-1	6.1*	0	0	2
CCC(C)NC(=O)c1cc2cc3ccc(OC)cc3nc2s1 (stereo not drawn)	2	3.8*	1	4	1.4*	10
CN(C)CCCNS(=O)(=O)c1ccc(N2CCN(Cc3ccc4c(c3)OCO4)CC2)c([N+](=O)[O-])c1	1	-1	-1	-4	-2	-4
Cc1ccc(-c2nc(C3CCCN(S(=O)(=O)c4ccccc4)C3)no2)cc1 (stereo not drawn)	/	0	/	-3	-1	0
CCN(C[C@H]1[C@@H](c2ccc(C3=CCCC3)cc2)[C@H](CO)N1c1nc(C)c(C)s1)S(=O)(=O)c1ccccc1[N+](=O)[O-]	/	0	/	3	-1	0
Cc1ccc(C(=O)OCc2nc3ccsc3c(=O)[nH]2)o1	4	1	0	1	0	1
COc1cc(NC(=O)c2ccccc2)c(OC)cc1NC(=O)CSc1[nH]c(=O)cc(C)c1C#N	-3	0	4.4*	-1	-1	0
Cc1cccc(NC(=O)CN(C)C(C)C(=O)Nc2ccc(S(=O)(=O)N3CCCC3)cc2)c1C (stereo not drawn)	0	-2	0	0	-1	-3
COc1ccccc1NS(=O)(=O)c1cccc(C(=O)NCC2(N3CCCCC3)CCCCC2)c1	1	4.0*	1	0	-1	0
OC1(c2cccc(C(F)(F)F)c2)CCN(CCN2CCCCC2)CC1	0	0	2	0	1.6*	0

Source: PubChem BioAssay
